Source: ChEMBL document CHEMBL1157539, “Thousands of chemical starting points for antimalarial lead identification” (Nature, 2010)

Test system: Plasmodium falciparum
Assay: GSK_TCMDC: Inhibition of Plasmodium falciparum 3D7 in whole red blood cells, using parasite LDH activity as an index of growth. Test compounds present at 2uM
Type: functional

Going from `CCN(CC)CCCNc1cc[n+]([O-])c2cc3ccccc3cc12` to `O=c1cc(NCCCNCc2ccc(C(F)(F)F)cc2F)[nH]c2ccccc12`, the Inhibition falls from 100% to 93%.

Compared with `Cl.NC1=NC2(CCCC2)N(c2ccc(Cl)cc2)C(N)=N1`, `NC1=NC(c2ccccc2)(c2ccccc2)C(=O)N1CC1CCC1.O=CO` is lower in Inhibition: 97% for the first, 96% for the second.

First: COc1ccc2nccc(CCN3CC(O)C(CNCc4ccc5c(n4)NC(=O)CS5)C3)c2n1.Cl (stereo not drawn)
Second: Cc1ccc(C)c(CN2CCC(CNC(=O)c3cc4ccc5cccnc5c4[nH]3)CC2)c1
The Inhibition of the first is lower: 86% for the first, 95% for the second.

Going from `CC(C)NCc1cccc(-c2ccc(NC(=O)c3ccc(F)cc3)cc2)c1.O=C(O)C(F)(F)F` to `Cc1cccc2nc(-c3ccc(-c4cccc(CNCCNC(=O)c5ccnn5C)c4)cc3)[nH]c12.O=C(O)C(F)(F)F`, the Inhibition rises from 92% to 100%.

Going from `CCOc1cccc(C(=O)Nc2nonc2-c2ccc(OC)c(OC)c2)c1` to `COc1cccc(CNc2noc(-c3c(-c4ccccc4)noc3C)n2)c1OC`, the Inhibition rises from 92% to 97%.

Compared with `CC(=O)O.CCc1cc2c(cc1CC)CC(NC[C@@H](O)c1ccc(O)c3[nH]c(=O)ccc13)C2`, `CC(C)N(CC(=O)c1ccc(O)c(C(=O)O)c1)Cc1ccccc1.Cl` is lower in Inhibition: 100% for the first, 97% for the second.

First: Nc1nccc(-c2ccc3c(-c4cccc(F)c4)cnc(N)c3c2)n1
Second: O=C(Cc1c[nH]cn1)Nc1ccc(-c2cccc(-c3nc4cc(C(F)(F)F)ccc4[nH]3)c2)cc1
The Inhibition of the first is lower: 93% for the first, 100% for the second.

`Cc1ccc(Nc2ccnc(Nc3ccc4c(c3)CS(=O)(=O)C4)n2)cc1O.Cl` and `CN(C)Cc1cc(Nc2ccnc3cc(Cl)ccc23)ccc1O.Cl` are the same in Inhibition: 100% for the first, 100% for the second.

First: O=C(C1CCN(C(c2ccccc2)c2ccc(Cl)c(Cl)c2)CC1)N1CC=CC1 (stereo not drawn)
Second: O=C(/C=C/c1ccc(Cl)c(Cl)c1)NC1CCC(CN2CCC(Cc3c[nH]c4ccccc34)CC2)CC1 (stereo not drawn)
The Inhibition of the first is lower: 89% for the first, 100% for the second.

Compared with `CCCN(c1ccc(C(F)(F)F)cc1[N+](=O)[O-])S(=O)(=O)C(c1ccccc1)c1ccc(C(F)(F)F)cc1[N+](=O)[O-]` (stereo not drawn), `COc1cccc(-c2csc(C(=O)NCC3CCN(Cc4ccc(C(C)(C)C)cc4)C3)c2)c1.O=C(O)C(F)(F)F` (stereo not drawn) is higher in Inhibition: 94% for the first, 95% for the second.

Compared with `COc1ccc2[nH]ccc(=NN=Cc3cccnc3)c2c1`, `COc1ccc2[nH]c(/C=C/c3cccc4ccc(C)nc34)nc2c1` is lower in Inhibition: 100% for the first, 98% for the second.

Going from `Cc1cccc2nc(-c3cccc(-c4cccc(CNCCN5CCNCC5)c4)c3)[nH]c12.O=C(O)C(F)(F)F` to `CN1CCC(NCc2ccc(-c3cccc(S(=O)(=O)NCCc4ccccn4)c3)cc2)CC1.O=C(O)C(F)(F)F`, the Inhibition falls from 90% to 84%.

First: CC(C)(C)OC(=O)/C=C(\C(=O)OCc1ccc([N+](=O)[O-])cc1)c1csc(NC(c2ccccc2)(c2ccccc2)c2ccccc2)n1
Second: COc1cc2nc(Nc3ccc4c(ccn4Cc4ccccc4)c3)nc(Nc3ccc4c(ccn4Cc4ccccc4)c3)c2cc1OC
The Inhibition of the first is higher: 96% for the first, 89% for the second.

First: CC(C)(CC1CCCCC1)NC(=O)[C@H](CC1CCCCC1)Nc1ccc(C#N)c2ccccc12.O=C(O)C(F)(F)F
Second: Cl.O=c1n(CC2CCCCC2)c2cc(Cl)cc(OCCNc3ccncc3)c2n1CC1CCCCC1
The Inhibition of the first is lower: 98% for the first, 100% for the second.

Compared with `CN(C)C(=O)CC(=O)NCc1cccc(Cl)c1`, `O=C(NCCCCCN1CCC(c2c[nH]c3ccccc23)CC1)Nc1cccc(Cl)c1` is lower in Inhibition: 99% for the first, 86% for the second.

Compared with `Clc1cccc(CNc2nc(NCCc3c[nH]cn3)nc(NC3CCCCC3)n2)c1`, `COc1ccc2nccc([C@@H](O)CN3CCC(NCc4cc5cccc(OCc6ccccc6)c5[nH]4)CC3)c2c1` is higher in Inhibition: 98% for the first, 100% for the second.

Compared with `O=S(=O)(c1ccccc1)C1CC1`, `CCS(=O)(=O)Nc1ccc2c(c1)/C(=C(/Nc1ccc(CN3CCCCC3)cc1)c1ccccc1)C(=O)N2` [HESPERADIN] is lower in Inhibition: 89% for the first, 87% for the second.

`CCN(CC)CCOc1cc2c(cc1Br)-c1cc(Br)c(OCCN(CC)CC)cc1C2=NO.Cl` and `CN1CCN(c2ccnc3cc4c(cc23)N(C(=O)Nc2ccc3c(c2)CCCC3=O)CC4)CC1.Cl` are the same in Inhibition: 100% for the first, 100% for the second.

Compared with `Cc1nnsc1C(=O)Nc1cccc(-c2ccc(-c3nc4ccccc4[nH]3)cc2)c1`, `CC(=O)c1ccc(NC(=O)C2c3ccccc3C(=O)N(CC(C)C)C2c2cccs2)cc1` (stereo not drawn) is lower in Inhibition: 100% for the first, 99% for the second.

In the case of `CC(C)(C)NCCN(Cc1ccc(-c2ccc(C(F)(F)F)cc2)cc1)C(=O)Cn1c(CCc2cccc(F)c2F)nc(=O)c2c1CCC2.O=C(O)C(O)C(O)C(=O)O`, the Inhibition is reported as 95%.

Test system: Plasmodium falciparum
Assay: GSK_TCMDC: Inhibition of Plasmodium falciparum Dd2 in whole red blood cells, using parasite LDH activity as an index of growth. Test compounds present at 2uM
Type: functional

Going from `CCN(CC)CCCNc1cc[n+]([O-])c2cc3ccccc3cc12` to `O=c1cc(NCCCNCc2ccc(C(F)(F)F)cc2F)[nH]c2ccccc12`, the Inhibition rises from 3% to 48%.

First: Cl.NC1=NC2(CCCC2)N(c2ccc(Cl)cc2)C(N)=N1
Second: NC1=NC(c2ccccc2)(c2ccccc2)C(=O)N1CC1CCC1.O=CO
The Inhibition of the first is lower: 0% for the first, 74% for the second.

First: COc1ccc2nccc(CCN3CC(O)C(CNCc4ccc5c(n4)NC(=O)CS5)C3)c2n1.Cl (stereo not drawn)
Second: Cc1ccc(C)c(CN2CCC(CNC(=O)c3cc4ccc5cccnc5c4[nH]3)CC2)c1
The Inhibition of the first is higher: 26% for the first, 10% for the second.

Going from `CC(C)NCc1cccc(-c2ccc(NC(=O)c3ccc(F)cc3)cc2)c1.O=C(O)C(F)(F)F` to `Cc1cccc2nc(-c3ccc(-c4cccc(CNCCNC(=O)c5ccnn5C)c4)cc3)[nH]c12.O=C(O)C(F)(F)F`, the Inhibition rises from 3% to 92%.

Compared with `CCOc1cccc(C(=O)Nc2nonc2-c2ccc(OC)c(OC)c2)c1`, `COc1cccc(CNc2noc(-c3c(-c4ccccc4)noc3C)n2)c1OC` is lower in Inhibition: 95% for the first, 86% for the second.

First: CC(=O)O.CCc1cc2c(cc1CC)CC(NC[C@@H](O)c1ccc(O)c3[nH]c(=O)ccc13)C2
Second: CC(C)N(CC(=O)c1ccc(O)c(C(=O)O)c1)Cc1ccccc1.Cl
The Inhibition of the first is lower: 9% for the first, 26% for the second.

Compared with `Nc1nccc(-c2ccc3c(-c4cccc(F)c4)cnc(N)c3c2)n1`, `O=C(Cc1c[nH]cn1)Nc1ccc(-c2cccc(-c3nc4cc(C(F)(F)F)ccc4[nH]3)c2)cc1` is higher in Inhibition: 44% for the first, 95% for the second.

Going from `Cc1ccc(Nc2ccnc(Nc3ccc4c(c3)CS(=O)(=O)C4)n2)cc1O.Cl` to `CN(C)Cc1cc(Nc2ccnc3cc(Cl)ccc23)ccc1O.Cl`, the Inhibition rises from 76% to 100%.

Compared with `O=C(C1CCN(C(c2ccccc2)c2ccc(Cl)c(Cl)c2)CC1)N1CC=CC1` (stereo not drawn), `O=C(/C=C/c1ccc(Cl)c(Cl)c1)NC1CCC(CN2CCC(Cc3c[nH]c4ccccc34)CC2)CC1` (stereo not drawn) is lower in Inhibition: 84% for the first, 9% for the second.

Compared with `CCCN(c1ccc(C(F)(F)F)cc1[N+](=O)[O-])S(=O)(=O)C(c1ccccc1)c1ccc(C(F)(F)F)cc1[N+](=O)[O-]` (stereo not drawn), `COc1cccc(-c2csc(C(=O)NCC3CCN(Cc4ccc(C(C)(C)C)cc4)C3)c2)c1.O=C(O)C(F)(F)F` (stereo not drawn) is lower in Inhibition: 49% for the first, 10% for the second.

Compared with `COc1ccc2[nH]ccc(=NN=Cc3cccnc3)c2c1`, `COc1ccc2[nH]c(/C=C/c3cccc4ccc(C)nc34)nc2c1` is lower in Inhibition: 84% for the first, 77% for the second.

`Cc1cccc2nc(-c3cccc(-c4cccc(CNCCN5CCNCC5)c4)c3)[nH]c12.O=C(O)C(F)(F)F` and `CN1CCC(NCc2ccc(-c3cccc(S(=O)(=O)NCCc4ccccn4)c3)cc2)CC1.O=C(O)C(F)(F)F` are the same in Inhibition: 0% for the first, 0% for the second.

Going from `CC(C)(C)OC(=O)/C=C(\C(=O)OCc1ccc([N+](=O)[O-])cc1)c1csc(NC(c2ccccc2)(c2ccccc2)c2ccccc2)n1` to `COc1cc2nc(Nc3ccc4c(ccn4Cc4ccccc4)c3)nc(Nc3ccc4c(ccn4Cc4ccccc4)c3)c2cc1OC`, the Inhibition falls from 97% to 80%.

First: CC(C)(CC1CCCCC1)NC(=O)[C@H](CC1CCCCC1)Nc1ccc(C#N)c2ccccc12.O=C(O)C(F)(F)F
Second: Cl.O=c1n(CC2CCCCC2)c2cc(Cl)cc(OCCNc3ccncc3)c2n1CC1CCCCC1
The Inhibition of the first is lower: 52% for the first, 64% for the second.

Going from `CN(C)C(=O)CC(=O)NCc1cccc(Cl)c1` to `O=C(NCCCCCN1CCC(c2c[nH]c3ccccc23)CC1)Nc1cccc(Cl)c1`, the Inhibition falls from 3% to 0%.

Compared with `Clc1cccc(CNc2nc(NCCc3c[nH]cn3)nc(NC3CCCCC3)n2)c1`, `COc1ccc2nccc([C@@H](O)CN3CCC(NCc4cc5cccc(OCc6ccccc6)c5[nH]4)CC3)c2c1` is higher in Inhibition: 0% for the first, 40% for the second.

Compared with `O=S(=O)(c1ccccc1)C1CC1`, `CCS(=O)(=O)Nc1ccc2c(c1)/C(=C(/Nc1ccc(CN3CCCCC3)cc1)c1ccccc1)C(=O)N2` [HESPERADIN] is higher in Inhibition: 65% for the first, 74% for the second.

First: CCN(CC)CCOc1cc2c(cc1Br)-c1cc(Br)c(OCCN(CC)CC)cc1C2=NO.Cl
Second: CN1CCN(c2ccnc3cc4c(cc23)N(C(=O)Nc2ccc3c(c2)CCCC3=O)CC4)CC1.Cl
The Inhibition of the first is higher: 98% for the first, 64% for the second.

Going from `Cc1nnsc1C(=O)Nc1cccc(-c2ccc(-c3nc4ccccc4[nH]3)cc2)c1` to `CC(=O)c1ccc(NC(=O)C2c3ccccc3C(=O)N(CC(C)C)C2c2cccs2)cc1` (stereo not drawn), the Inhibition falls from 58% to 51%.

`CC(C)(C)NCCN(Cc1ccc(-c2ccc(C(F)(F)F)cc2)cc1)C(=O)Cn1c(CCc2cccc(F)c2F)nc(=O)c2c1CCC2.O=C(O)C(O)C(O)C(=O)O` gave an Inhibition of 48%.
